# Results: PubChem BioAssay (NCATS)
# Records with an inconclusive call do not appear. Where a call stands in place of a potency, no number is given. Values without a mark were called inactive. Active and inactive are the calls of the source. Calls follow the shape of the dose curve; as a rule, active = well fitted inhibition curve with a large enough effect; inconclusive = small, poorly fitted or top-dose-only effect; inactive = flat fitted curve, though single readings scatter.
# Target: Calcium and integrin-binding protein 1 (Homo sapiens) (UniProt Q99828)
# Experiment: Primary qHTS for Identification of Calcium Integrin Binding Protein 1 (CIB1) Competitor (AID 1508620);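 also: GST tagged CIB1 binding a fluorescein labelled alphaIIb integrin peptide tracer; top concentration of the series differs between compounds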
# Details: CIB1-GST / FITC-alphaIIb peptide fluorescence polarization; series mostly up to 57.7 µM; activity change, negative = inhibition: at the top concentration
# Method in brief: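 CIB1-GST (1 uM final) and compound incubated 15 min at room temperature before adding FITC-alphaIIb peptide tracer (100 nM final). Competition for binding read by fluorescence polarization (ex 480, em 540) after another 15 min at room temperature.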
# Calcium and integrin-binding protein 1 (Homo sapiens), sequence (Q99828 whole entry, looked up): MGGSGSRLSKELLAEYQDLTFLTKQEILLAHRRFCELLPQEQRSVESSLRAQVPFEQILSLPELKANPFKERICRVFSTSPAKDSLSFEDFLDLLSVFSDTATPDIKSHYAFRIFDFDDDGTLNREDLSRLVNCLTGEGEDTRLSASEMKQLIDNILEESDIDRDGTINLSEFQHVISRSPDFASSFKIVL
SMILES,Potency,"activity change, negative = inhibition"
NC(=O)c1ccc(N(C(N)=O)c2c(F)cccc2F)nc1-c1ccc(F)cc1F,inactive,
Nc1ncnc2c1c(-c1cccc(OCc3ccccc3)c1)cn2C1CC(CN2CCC2)C1 (stereo unspecified),inactive,
O=C(Nc1cccc(C(F)(F)F)c1)Nc1cc(S(=O)(=O)NC2CC2)ccc1-c1ccsc1,inactive,
Cc1ccc2c(c1)c1c(n2CCc2ccc(C)nc2)CCN(C)C1,inactive,
CNC(=O)c1ccc2c(C(=Nc3cccc(CN(C)C)c3)c3ccccc3)c(O)[nH]c2c1,inactive,
Nc1[nH]nc2nnc(-c3c(-c4ccccc4)nn4ccccc34)cc12,inactive,
COc1cc2ncn(-c3cc(OCc4ccccc4S(C)(=O)=O)c(C#N)s3)c2cc1OC,,3.22%
CN1N=C(N)c2cn([C@@H]3O[C@H](COP(=O)(O)O)[C@@H](O)[C@@H]3O)c3ncnc1c23,,-5.81%
CN(C)c1ccc(-c2nc3ncc(Cl)c(N4CCN(CC(=O)Nc5nccs5)CC4)c3[nH]2)cc1,inactive,
CN1CCC(COc2cnc(-c3cccc(Cn4nc(-c5cccc(C#N)c5)ccc4=O)c3)nc2)CC1,inactive,
COc1nccc(-c2c(-c3ccc(F)cc3)ncn2C2CCC(O)CC2)n1 (stereo unspecified),inactive,
NC(=O)c1nnn(Cc2cc(Cl)c(C(=O)c3ccc(Cl)cc3)c(Cl)c2)c1N,,-1.57%
OC[C@H]1O[C@@H](Oc2ccc(O)cc2)[C@H](O)[C@@H](O)[C@H]1O,,-1.57%
CCCCC(C=O)NC(=O)C(CC(C)C)NC(=O)OCc1ccccc1 (stereo unspecified),,-1.53%
COc1c(C)cnc(Cn2cnc3c(Cl)nc(N)nc32)c1C,,0.0012%
CN(C)CCOc1cc(-c2cn[nH]c2)ccc1NC(=O)C1COc2ccccc2O1 (stereo unspecified),inactive,
